Source: PubChem
DAX1 inh-1 – DAX1 (NR0B1) inhibitors, primary screen, cell-based, HEK293, Gal4-DAX1, luciferase luminescence | HEK293 Gal4-DAX1 luciferase reporter | inhibition, % at 6.75 µM | 0.99% of 340,000 active;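 active = inhibition above the mean over all tested compounds plus 3 SD, cut at about 4.2% in these data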;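 note: 0% = DAX1-transfected cells with DMSO and 100% = empty-vector control cells with DMSO; inhibition shows as a rise in luminescence from relieved DAX1 repression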
Target sequence (P51843 207-470 limits assumed): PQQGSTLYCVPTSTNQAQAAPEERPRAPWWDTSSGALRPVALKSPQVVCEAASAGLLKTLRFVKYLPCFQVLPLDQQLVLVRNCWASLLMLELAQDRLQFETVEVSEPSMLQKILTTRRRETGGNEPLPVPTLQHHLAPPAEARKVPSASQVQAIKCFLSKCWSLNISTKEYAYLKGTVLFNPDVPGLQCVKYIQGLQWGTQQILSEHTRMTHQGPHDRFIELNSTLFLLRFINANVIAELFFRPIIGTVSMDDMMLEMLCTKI
hcDAF12 agonist – H. contortus DAF-12 nuclear receptor activators, primary screen, cell-based, luminescence, HEK293, lit1-tk-luc reporter; HEK293 hcDAF-12 lit1-tk-luc reporter; 0% DMSO, 100% Δ7-dafachronic acid; AID 652067, 2013; activation, % at 6.8 µM; 1.4% of 370,000 active;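 active = activation above the mean of all tested compounds plus 3 SD, cut at about 5.5% in these data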;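 note: 100% = response to 3 µM Δ7-dafachronic acid high control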
hgDAF12 agonist – H. glycines DAF-12 receptor agonists, primary screen, cell-based, luminescence, HEK293, GAL4 fusion, UAS-luciferase | Nuclear hormone receptor DAF-12 (Heterodera glycines), GAL4 fusion | HEK293 GAL4-hgDAF12 UAS-luciferase reporter, agonist luminescence; normalized to butyrate control | activation, % at 6.8 µM | 1.8% of 370,000 active | AID 687014, 2013;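 active = activation above a cutoff set at the mean of all screened compounds plus 3 SD, cut at about 10% in these data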;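 note: 0% = DMSO wells and 100% = sodium butyrate wells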
DAX1 inh-2 – DAX1 (NR0B1) inhibitors on StAR promoter, primary screen, cell-based, luminescence, SF-1 (NR5A1), full-length DAX-1 | HEK293T StAR-luciferase reporter, SF-1/DAX-1 repression relief | inhibition, % at 6.8 µM | 1.1% of 370,000 active;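 active = inhibition above the mean over all tested compounds plus 3 SD, cut at about 3.6% in these data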;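 note: 0% = DAX-1 cells with DMSO and 100% = cells lacking DAX-1 with DMSO; higher inhibition means more luminescence from relief of DAX-1 repression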
ssDAF-12 act – S. stercoralis DAF-12 nuclear receptor activators, primary screen, cell-based, luminescence, HEK293, GRIP1 co-expression, lit1-tk-luc; 1% of 370,000 active; HEK293 ssDAF-12/GRIP1 lit1-tk-luc reporter; % of 3 µM dafachronic acid response; activation, % at 6.8 µM;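 active = activation above the mean over all tested compounds plus 3 SD, cut at about 0.9% in these data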;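 note: 0% = DMSO-only wells and 100% = 3 µM delta7-dafachronic acid wells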
SMARCA2 act – SMARCA2 (BRM) function activators, primary screen, cell-based, luminescence, high throughput | activation, % at 9.1 µM | 1% of 370,000 active | AID 652017, 2013 | MG213 cells, MMTV-luciferase reporter, dexamethasone, overnight; in the data active = activation above about 7.8%;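 note: 0% = vehicle wells and 100% = reference activator wells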
* marks the source's active call; other numbers are inactive results; x = no result given. This is a sample that favours compounds with a hit; in the whole collection about 4.8% have one here.

SMILES | DAX1 inh-1 | hcDAF12 agonist | hgDAF12 agonist | DAX1 inh-2 | ssDAF-12 act | SMARCA2 act
O=C(Nc1ccc(C2SCCS2)cc1)c1ccccc1 | x | 4 | 11* | 2 | 1.6* | 8
Cc1cc(N2CCN(CC(C)(C)O)C[C@@H]2C)ccc1N1CCN(CC(C)(C)O)[C@@H](C)C1 | x | 0 | 0 | 0 | -1 | 5
N=c1oc2ccc3ccccc3c2cc1-c1nc(-c2ccccc2)cs1 | 1 | 6.2* | 1 | 1 | 0 | -1
O=C1C2C3CCC(O3)C2C(=O)N1c1cccc(O)c1 (stereo unspecified) | -1 | 4 | 5 | 0 | 0.9* | 2
CCC[C@H]1[C@@H](NCc2cccs2)CC[C@@]23CCCN2C(=O)CCC[C@@H]13 | x | -2 | -3 | x | -1 | x
COc1ccc(N=C2SCC(c3ccccc3)=NN2C)cc1 | 4.3* | -1 | -2 | 1 | -1 | -2
COc1ccc(NC(=O)c2ccccc2NC(=O)c2ccccc2)cc1 | -2 | 1 | 4 | -1 | -1 | 2
O=C(NC1=NC2CCCCC2N1)c1ccccc1 (stereo unspecified) | 1 | 2 | 8 | 3.8* | 0 | 6
CCC(C)NS(=O)(=O)c1ccc(NC(=O)c2cccs2)cc1 (stereo unspecified) | 0 | -2 | 1 | -1 | -1 | -1
CCOC(=O)C(CCCCCCC(NC(C)=O)(C(=O)OCC)C(=O)OCC)(NC(C)=O)C(=O)OCC | 4.7* | 0 | 0 | 0 | -1 | 1
COc1cc(C2=NOC(C(=O)NCc3ccco3)C2)cc(OC)c1OC (stereo unspecified) | -1 | -1 | 1 | -2 | -1 | 3
COCCNC(=O)c1ccc(CS(=O)(=O)c2ccc(OC)cc2)o1 | 5.2* | 0 | -4 | -1 | -1 | 1
CCN1C(=O)/C(=C\N(C(C)=O)c2ccccc2)OC1=S | 1 | -1 | 3 | 1 | -1 | 7
O=C(Nc1ccc(F)cc1)c1ccccc1NC(=O)C1CCCCC1C(=O)O (stereo unspecified) | 0 | 0 | 2 | 1 | -1 | 0
Cc1nn(-c2ccccc2)c(Cl)c1/C=N/NC(=O)c1cccc(S(=O)(=O)N2CCCC2)c1 | -1 | 2 | 1 | 1 | -1 | -2
CC(=O)c1ccc(NC(=O)CN2C(=O)/C(=C/C=C/c3ccccc3)SC2=S)cc1 | -1 | 6.5* | 3 | 0 | 0 | 0
FC(F)(F)Oc1cccc(Cn2ccc3ccc(-c4ccc5ccn(Cc6cccc(OC(F)(F)F)c6)c5c4)cc32)c1 | x | 0 | -3 | 0 | -1 | -1
COC(=O)[C@]12C[C@H](CC(=O)N3CCN(C(=O)C4CC4)CC3)C(=O)N(Cc3ccco3)C1=C[C@H](C(C)C)O[C@@H]2C1CC1 | x | -3 | 0 | 0 | -2 | -4
Cc1cc(SCC(=O)c2cc3ccccc3o2)nc2ccccc12 | 0 | 5 | 4 | 1 | 1.1* | 5
CCOC(=O)NC(=O)c1cn(Nc2ncc(Cl)cc2C(F)(F)F)c(=O)[nH]c1=O | 6.2* | 0 | -1 | 0 | -2 | -3
O=C1COc2ccc(C(=O)COC(=O)c3ccc4ccccc4n3)cc2N1 | 1 | 4 | 2 | -1 | 0.9* | 1
C=CCN1C(=O)[C@@H](CC(=O)NCCc2ccccc2OC)[C@]2(C(=O)OC)CCCCC=C12 | x | -3 | 1 | 0 | -1 | 0
CC(=O)Nc1ccc(Nc2cc(C)nc3c(-c4ccc(Cl)cc4)cnn23)cc1 | 1 | 2 | 6 | 0 | -1 | -2
CCN(CC)Cc1cc(Nc2c3ccccc3nc3c4ccccc4n(C)c23)cc(CN(CC)CC)c1O | 4 | 3 | 1 | 3 | -1 | 41*
O=C1N=c2ccccc2=C1c1sc(=S)n(NC(=O)c2ccccc2)c1O | 0 | 3 | 2 | 1 | 1.0* | 0
SMILES | DAX1 inh-1 | hcDAF12 agonist | hgDAF12 agonist | DAX1 inh-2 | ssDAF-12 act | SMARCA2 act
CCOC(=O)CN1C(=O)[C@]2(OCCC=C[C@H]2C)c2cc(OC)ccc21 | x | 0 | -2 | 0 | 0 | -4
CN(CCOC(=O)c1cc2ccccc2o1)C1CN(Cc2cn(Cc3cccc(F)c3)nn2)S(=O)(=O)C1 (stereo unspecified) | x | -1 | -1 | -1 | -1 | 1
CC(C)C[C@H]1CN=C(Nc2ccccc2)N1CC1CCC(C(C)(C)C)CC1 (stereo partly specified) | 4.5* | x | x | x | x | x
Cc1ccccc1C(=O)NC=C1C(=O)OC(C)(C)OC1=O | 4.2* | 1 | 0 | 0 | -1 | -2
Cc1cc(NC(=O)CSc2nc3cc(Cl)ccc3s2)no1 | 1 | 2 | 3 | 1 | -1 | -5
O=C(/C=C/c1ccc2c(c1)OCCCO2)c1ccc2ccccc2c1O | 0 | -2 | -2 | 0 | -1 | 1
CCOc1ccc(NC(=O)CN2C(=O)c3ccccc3C2=O)cc1 | 1 | 1 | 1 | 0 | -1 | -1
O=C(COc1ccccc1C(=O)c1cnn(-c2ccccc2)c1)Nc1ccc2ccccc2c1 | 1 | 3 | 11* | 2 | 1.3* | 6
Cc1nc(-c2cc(-c3ccc(Cl)cc3)no2)cs1 | 4.5* | 0 | 3 | 1 | -1 | 5
Cc1oncc1-c1csc(-c2ccccc2Cl)n1 | 1 | -1 | 7 | 0 | -2 | 2
COc1cc(NC(=O)c2cc(C)no2)c(OC)cc1Cl | 1 | 2 | 1 | 0 | -1 | 0
Cc1ccc(C(=O)N/N=c2\sc3ccccc3n2C)cc1 | 0 | 1 | -1 | 0 | -1 | -2
COc1ccc(C#Cc2c(-c3ccccc3)n(C)c3ccccc23)cc1 | 1 | 3 | 0 | 0 | 0 | 0
O=C(O)c1ccc(-c2noc(-c3ccc(F)cc3)n2)cc1 | 0 | 5.7* | 13* | 2 | 0 | 6
On1c(-c2ccccc2)nc2ccccc21 | 1 | 0 | 3 | 1 | -1 | -2
CC(C)(C)C(=O)OC12CCCN(C1)/C(=C/c1ccc(C#N)cc1)C2 (stereo unspecified) | x | 1 | -1 | 0 | 0 | -2
Clc1ccccc1C1CC(c2ccccc2)=Nc2ccccc2N1 (stereo unspecified) | 4.8* | 2 | 8 | 1 | -1 | 1
COCC(=O)N(C)[C@H]1C[C@H]2c3[nH]c4c(-c5ccc6c(c5)OCO6)cccc4c3CCN2C(=O)[C@H]1[C@H](C)O | x | -3 | 0 | -2 | -2 | 0
Cc1ccc(S(=O)(=O)SC/C=C/CSS(=O)(=O)c2ccc(C)cc2)cc1 | 5.5* | 0 | 1 | 0 | 0 | 1
